# Reference: the supplement of paper PMC11732987, “Enantioselective OTUD7B fragment discovery through chemoproteomics screening and high-throughput optimisation” (Communications Chemistry, 2025)
# Values without a mark were called inactive.
# Tests used:
# Experiment in all cases: log2 ratio of Biotin-Ahx-Ub-VS probe labelling (fragment/DMSO); higher = less target engagement (more negative = stronger competition), active = hit call of the paper (q ≤ 0.05, log2 ratio ≤ -1)
# Settings in all cases: compound concentration: 200 uM; treatment time: 3 h
# USP19 = biological target: T1, USP19 (UniProt O94966)
# T1 sequence (whole entry): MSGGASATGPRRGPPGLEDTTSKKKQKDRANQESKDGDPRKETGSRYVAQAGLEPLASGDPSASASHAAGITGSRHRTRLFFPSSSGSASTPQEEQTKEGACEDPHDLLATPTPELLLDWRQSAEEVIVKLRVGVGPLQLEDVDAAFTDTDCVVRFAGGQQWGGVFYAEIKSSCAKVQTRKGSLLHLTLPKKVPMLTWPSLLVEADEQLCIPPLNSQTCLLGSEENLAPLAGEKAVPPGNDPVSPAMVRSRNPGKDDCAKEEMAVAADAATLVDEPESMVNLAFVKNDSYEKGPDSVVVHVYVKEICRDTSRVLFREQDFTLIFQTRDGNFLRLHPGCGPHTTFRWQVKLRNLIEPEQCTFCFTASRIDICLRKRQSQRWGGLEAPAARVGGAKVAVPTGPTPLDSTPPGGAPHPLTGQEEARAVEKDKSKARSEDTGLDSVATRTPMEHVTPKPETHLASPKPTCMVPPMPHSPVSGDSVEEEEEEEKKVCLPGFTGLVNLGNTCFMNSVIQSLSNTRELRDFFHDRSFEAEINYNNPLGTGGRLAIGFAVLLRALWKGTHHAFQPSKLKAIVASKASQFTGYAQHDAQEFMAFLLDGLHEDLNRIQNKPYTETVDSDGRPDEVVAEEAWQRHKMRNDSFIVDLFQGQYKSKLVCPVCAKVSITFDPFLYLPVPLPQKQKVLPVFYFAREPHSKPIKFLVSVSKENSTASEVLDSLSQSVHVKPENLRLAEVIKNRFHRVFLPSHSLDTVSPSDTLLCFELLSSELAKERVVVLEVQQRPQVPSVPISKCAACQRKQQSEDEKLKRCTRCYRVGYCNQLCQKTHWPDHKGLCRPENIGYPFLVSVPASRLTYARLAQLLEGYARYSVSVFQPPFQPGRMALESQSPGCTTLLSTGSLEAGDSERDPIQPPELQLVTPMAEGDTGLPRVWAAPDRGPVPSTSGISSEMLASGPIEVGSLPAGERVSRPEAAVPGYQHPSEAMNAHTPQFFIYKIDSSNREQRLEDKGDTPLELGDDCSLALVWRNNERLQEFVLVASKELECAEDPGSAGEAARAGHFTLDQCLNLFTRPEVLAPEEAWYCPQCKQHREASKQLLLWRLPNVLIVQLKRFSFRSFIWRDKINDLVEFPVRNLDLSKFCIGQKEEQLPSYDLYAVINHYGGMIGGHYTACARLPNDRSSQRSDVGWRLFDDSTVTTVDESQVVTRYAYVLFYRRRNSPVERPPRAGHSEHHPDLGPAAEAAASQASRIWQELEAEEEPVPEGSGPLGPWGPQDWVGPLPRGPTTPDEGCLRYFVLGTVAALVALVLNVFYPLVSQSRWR
# Summary of the method: (§1)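 Using Biotin-Ahx-Ub-VS at 0.5 µM final for 1 h, DUBs were labelled in HEK293T lysate (495 µg per sample) that had first been treated in triplicate with fragment at 200 µM or vehicle for 3 h. NeutrAvidin enrichment, LysC and trypsin digestion and diaPASEF LC-MS/MS followed. Spectronaut label-free quantities were global-median-normalised. Values are average log2 fragment/vehicle ratios by unpaired t-test, using proteins with ≥2 unique peptides.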
# USP22 = biological target: T2, USP22 (UniProt Q9UPT9)
# T2 sequence (whole entry): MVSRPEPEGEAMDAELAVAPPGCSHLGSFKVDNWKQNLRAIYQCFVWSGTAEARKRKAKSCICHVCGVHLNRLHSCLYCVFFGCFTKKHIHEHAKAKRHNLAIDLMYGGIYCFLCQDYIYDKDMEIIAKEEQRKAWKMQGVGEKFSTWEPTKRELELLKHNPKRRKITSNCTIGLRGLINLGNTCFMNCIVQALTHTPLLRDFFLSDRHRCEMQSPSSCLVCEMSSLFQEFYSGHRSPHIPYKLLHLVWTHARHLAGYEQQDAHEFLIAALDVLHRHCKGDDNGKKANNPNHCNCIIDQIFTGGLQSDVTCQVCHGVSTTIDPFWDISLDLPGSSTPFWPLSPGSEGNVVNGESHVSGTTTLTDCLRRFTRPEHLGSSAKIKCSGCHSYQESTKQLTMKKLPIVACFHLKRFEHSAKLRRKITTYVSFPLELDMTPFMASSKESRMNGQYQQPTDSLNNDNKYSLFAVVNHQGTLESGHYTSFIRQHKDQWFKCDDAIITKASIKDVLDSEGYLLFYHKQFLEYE
# Summary of the method: as §1
# USP24 = USP24 (UniProt Q9UPU5)
# Summary of the method: as §1
# USP25 = biological target: T3, USP25 (UniProt Q9UHP3)
# T3 sequence (whole entry): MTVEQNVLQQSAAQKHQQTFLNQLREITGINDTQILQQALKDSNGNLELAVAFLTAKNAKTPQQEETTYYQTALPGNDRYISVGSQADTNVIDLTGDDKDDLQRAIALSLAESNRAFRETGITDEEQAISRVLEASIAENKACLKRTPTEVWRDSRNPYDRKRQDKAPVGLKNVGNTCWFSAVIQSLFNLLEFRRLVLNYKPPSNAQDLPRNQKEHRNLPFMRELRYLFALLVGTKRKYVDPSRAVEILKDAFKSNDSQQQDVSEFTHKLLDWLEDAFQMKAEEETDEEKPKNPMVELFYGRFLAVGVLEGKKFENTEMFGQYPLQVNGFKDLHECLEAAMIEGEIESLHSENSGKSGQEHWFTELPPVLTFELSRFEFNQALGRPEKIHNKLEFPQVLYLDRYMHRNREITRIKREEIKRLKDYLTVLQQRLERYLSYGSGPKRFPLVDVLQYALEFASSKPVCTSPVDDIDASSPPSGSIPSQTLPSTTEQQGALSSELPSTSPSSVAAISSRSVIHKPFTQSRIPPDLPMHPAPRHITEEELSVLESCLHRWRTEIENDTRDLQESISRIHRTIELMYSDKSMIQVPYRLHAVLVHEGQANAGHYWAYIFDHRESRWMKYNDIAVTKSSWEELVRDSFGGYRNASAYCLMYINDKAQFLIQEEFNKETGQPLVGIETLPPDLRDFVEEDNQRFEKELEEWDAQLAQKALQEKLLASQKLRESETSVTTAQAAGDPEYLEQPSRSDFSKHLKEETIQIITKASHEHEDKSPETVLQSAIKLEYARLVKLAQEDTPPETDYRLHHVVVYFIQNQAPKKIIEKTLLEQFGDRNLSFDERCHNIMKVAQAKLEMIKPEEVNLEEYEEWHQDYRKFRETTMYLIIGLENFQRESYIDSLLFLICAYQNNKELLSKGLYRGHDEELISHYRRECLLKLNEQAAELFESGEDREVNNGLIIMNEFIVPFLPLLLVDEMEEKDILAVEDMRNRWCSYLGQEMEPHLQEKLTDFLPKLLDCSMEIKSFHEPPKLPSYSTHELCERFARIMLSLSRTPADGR
# Summary of the method: as §1
# USP28 = biological target: T4, USP28 (UniProt Q96RU2)
# T4 sequence (whole entry): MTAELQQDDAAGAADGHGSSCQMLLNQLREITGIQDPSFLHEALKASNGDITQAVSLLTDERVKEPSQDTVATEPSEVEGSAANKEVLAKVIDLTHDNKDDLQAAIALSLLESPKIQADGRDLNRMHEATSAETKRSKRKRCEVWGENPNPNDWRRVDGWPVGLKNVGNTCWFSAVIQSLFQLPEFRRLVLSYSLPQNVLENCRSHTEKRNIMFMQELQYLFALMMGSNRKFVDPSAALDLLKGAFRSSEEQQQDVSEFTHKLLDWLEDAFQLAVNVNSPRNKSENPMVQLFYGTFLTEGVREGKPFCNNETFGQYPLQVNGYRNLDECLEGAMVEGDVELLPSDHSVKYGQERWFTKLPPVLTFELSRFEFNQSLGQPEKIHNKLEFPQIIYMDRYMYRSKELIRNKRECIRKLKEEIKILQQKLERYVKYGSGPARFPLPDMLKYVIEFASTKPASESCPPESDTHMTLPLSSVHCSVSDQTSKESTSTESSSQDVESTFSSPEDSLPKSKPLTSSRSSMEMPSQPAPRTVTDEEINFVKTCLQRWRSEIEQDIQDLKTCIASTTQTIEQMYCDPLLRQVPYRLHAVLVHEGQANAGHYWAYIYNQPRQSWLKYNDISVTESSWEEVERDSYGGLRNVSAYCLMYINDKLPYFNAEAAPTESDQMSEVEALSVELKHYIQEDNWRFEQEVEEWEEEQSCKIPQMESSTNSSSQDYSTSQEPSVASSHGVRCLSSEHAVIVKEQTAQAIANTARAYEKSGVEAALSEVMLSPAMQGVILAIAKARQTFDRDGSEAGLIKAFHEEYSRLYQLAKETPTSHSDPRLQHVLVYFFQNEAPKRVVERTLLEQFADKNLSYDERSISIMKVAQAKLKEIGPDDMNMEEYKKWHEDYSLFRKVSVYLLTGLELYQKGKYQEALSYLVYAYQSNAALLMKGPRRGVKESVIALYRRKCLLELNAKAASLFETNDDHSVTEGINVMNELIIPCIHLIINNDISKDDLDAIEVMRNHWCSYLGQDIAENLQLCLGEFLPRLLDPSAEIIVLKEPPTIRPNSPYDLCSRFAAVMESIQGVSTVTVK
# Summary of the method: as §1
# Chain of USP24 (Q9UPU5 whole entry): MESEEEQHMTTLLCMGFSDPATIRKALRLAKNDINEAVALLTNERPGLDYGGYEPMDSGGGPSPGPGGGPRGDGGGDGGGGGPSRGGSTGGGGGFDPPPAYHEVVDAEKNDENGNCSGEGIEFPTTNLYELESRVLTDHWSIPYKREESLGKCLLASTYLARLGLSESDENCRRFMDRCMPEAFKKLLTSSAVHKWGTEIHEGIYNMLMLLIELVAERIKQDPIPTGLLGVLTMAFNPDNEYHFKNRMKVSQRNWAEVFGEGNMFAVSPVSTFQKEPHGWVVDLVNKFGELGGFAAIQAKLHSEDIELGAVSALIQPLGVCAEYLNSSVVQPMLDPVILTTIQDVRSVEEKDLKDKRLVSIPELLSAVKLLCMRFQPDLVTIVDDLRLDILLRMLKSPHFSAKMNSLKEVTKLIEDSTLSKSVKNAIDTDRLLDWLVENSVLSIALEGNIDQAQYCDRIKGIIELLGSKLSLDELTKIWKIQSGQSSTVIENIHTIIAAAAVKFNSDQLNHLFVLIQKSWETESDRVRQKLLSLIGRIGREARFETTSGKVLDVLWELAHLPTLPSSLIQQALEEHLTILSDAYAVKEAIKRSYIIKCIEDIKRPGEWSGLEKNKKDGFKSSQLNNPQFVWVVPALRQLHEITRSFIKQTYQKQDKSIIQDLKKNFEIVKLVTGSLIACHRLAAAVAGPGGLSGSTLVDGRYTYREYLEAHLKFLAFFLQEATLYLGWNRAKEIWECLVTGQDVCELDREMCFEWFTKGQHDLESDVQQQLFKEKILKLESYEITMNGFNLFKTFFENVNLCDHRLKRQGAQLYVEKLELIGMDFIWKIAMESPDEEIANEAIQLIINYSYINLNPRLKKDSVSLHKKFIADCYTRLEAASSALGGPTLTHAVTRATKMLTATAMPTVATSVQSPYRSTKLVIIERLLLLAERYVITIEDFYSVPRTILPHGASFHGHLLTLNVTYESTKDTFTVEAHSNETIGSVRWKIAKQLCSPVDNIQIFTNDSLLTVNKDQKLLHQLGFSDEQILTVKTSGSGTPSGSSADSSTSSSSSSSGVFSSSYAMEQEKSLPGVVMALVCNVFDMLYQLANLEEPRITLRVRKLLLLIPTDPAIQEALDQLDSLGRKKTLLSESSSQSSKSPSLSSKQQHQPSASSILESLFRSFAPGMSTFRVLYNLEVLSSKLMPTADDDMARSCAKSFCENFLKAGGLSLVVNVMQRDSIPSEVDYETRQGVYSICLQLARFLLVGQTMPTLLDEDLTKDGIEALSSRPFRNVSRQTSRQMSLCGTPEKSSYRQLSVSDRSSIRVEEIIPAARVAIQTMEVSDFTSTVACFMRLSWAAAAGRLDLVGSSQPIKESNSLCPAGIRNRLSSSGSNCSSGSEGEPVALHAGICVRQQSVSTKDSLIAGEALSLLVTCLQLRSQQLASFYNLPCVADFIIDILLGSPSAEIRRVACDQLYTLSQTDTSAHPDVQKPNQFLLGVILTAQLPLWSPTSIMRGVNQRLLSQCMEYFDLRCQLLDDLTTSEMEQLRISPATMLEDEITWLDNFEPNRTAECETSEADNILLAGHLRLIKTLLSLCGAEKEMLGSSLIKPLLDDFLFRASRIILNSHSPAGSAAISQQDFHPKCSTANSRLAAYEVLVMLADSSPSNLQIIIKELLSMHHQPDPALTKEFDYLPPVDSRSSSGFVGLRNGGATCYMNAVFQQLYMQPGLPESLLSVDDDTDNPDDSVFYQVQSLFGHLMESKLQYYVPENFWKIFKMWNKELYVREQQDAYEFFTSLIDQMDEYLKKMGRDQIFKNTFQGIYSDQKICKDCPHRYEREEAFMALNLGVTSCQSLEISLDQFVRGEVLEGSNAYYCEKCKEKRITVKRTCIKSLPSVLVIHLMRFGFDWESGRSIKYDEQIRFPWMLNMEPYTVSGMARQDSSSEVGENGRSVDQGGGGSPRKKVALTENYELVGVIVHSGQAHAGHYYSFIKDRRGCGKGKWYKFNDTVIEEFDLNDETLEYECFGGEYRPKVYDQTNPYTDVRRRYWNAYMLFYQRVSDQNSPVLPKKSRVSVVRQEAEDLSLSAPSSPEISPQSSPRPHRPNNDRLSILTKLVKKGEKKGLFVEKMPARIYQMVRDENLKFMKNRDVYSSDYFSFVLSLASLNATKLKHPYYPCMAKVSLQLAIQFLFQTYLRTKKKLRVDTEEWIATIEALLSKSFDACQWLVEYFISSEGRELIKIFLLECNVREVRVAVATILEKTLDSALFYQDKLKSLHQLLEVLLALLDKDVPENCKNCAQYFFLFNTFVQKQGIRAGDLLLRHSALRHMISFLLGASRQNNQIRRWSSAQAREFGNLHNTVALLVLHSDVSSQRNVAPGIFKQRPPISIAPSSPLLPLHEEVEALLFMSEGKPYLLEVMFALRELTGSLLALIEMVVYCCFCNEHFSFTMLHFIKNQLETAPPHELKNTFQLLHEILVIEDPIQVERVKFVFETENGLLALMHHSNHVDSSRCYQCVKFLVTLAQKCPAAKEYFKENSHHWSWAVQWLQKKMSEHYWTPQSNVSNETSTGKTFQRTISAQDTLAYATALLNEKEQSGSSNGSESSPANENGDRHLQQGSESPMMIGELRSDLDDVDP
structure (smiles),measurement,setting,value
O=C(CCl)N1CCc2sccc2C1,log2 ratio of Biotin-Ahx-Ub-VS probe labelling,USP19,-1.19 (active)
same,log2 ratio of Biotin-Ahx-Ub-VS probe labelling,USP22,-0.23
same,log2 ratio of Biotin-Ahx-Ub-VS probe labelling,USP24,-1.31 (active)
same,log2 ratio of Biotin-Ahx-Ub-VS probe labelling,USP25,-1.13 (active)
same,log2 ratio of Biotin-Ahx-Ub-VS probe labelling,USP28,-0.791
